Hit rate of the full screen: of about 310,000 compounds, about 14,000 (4.5%) showed an effect of 50% or more. The effect is printed as a negative number. The sample holds strong results, similar compounds and a random draw of the others, so the mix is not that of the screen.
Biological target: human ether-à-go-go-related gene (hERG) potassium channel (human, UniProt Q12809)
Assay: primary screen, population patch clamp on CHO cells stably expressing hERG; higher = less effect of the substance
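Also: peak tail current of the secondary pulse compared with the same well before compound.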

human ether-à-go-go-related gene (hERG) potassium channel, sequence (Q12809 whole entry, looked up): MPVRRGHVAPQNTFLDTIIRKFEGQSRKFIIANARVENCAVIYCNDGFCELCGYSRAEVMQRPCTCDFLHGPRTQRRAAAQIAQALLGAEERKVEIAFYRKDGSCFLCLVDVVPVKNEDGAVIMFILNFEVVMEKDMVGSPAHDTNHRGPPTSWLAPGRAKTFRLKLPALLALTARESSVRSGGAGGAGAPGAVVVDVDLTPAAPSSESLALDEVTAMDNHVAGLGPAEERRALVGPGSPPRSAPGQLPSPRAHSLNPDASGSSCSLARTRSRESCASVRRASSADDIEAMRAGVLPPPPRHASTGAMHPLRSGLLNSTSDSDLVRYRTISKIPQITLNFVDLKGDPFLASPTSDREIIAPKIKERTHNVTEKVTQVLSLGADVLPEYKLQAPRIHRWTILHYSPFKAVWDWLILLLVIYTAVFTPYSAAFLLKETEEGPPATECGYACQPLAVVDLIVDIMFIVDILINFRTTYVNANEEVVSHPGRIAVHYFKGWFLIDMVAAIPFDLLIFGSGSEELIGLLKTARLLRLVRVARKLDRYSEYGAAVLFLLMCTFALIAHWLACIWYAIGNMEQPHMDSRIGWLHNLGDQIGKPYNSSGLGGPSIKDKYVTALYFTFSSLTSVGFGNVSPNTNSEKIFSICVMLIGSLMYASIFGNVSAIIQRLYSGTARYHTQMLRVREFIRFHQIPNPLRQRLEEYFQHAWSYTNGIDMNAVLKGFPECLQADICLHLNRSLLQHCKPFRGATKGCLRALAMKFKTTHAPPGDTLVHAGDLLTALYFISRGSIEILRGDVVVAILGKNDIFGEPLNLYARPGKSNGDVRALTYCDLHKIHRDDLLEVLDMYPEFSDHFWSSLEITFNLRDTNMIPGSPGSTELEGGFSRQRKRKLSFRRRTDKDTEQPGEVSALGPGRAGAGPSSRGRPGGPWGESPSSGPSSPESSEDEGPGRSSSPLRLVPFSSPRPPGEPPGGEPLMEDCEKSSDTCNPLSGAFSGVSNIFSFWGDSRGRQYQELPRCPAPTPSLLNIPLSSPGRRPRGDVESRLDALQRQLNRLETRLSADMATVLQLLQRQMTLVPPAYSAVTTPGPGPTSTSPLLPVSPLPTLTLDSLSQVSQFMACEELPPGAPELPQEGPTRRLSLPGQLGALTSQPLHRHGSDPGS

Row | SMILES | hERG current change (%, negative = inhibition) at 10uM [%]
1 | CCOC(=O)N1CCN(c2nc(=S)n(-c3ccccc3)c(C)c2C(C)=O)CC1 | -2.56
2 | CCOC(=O)N1CCN(C(=O)c2ccc(Oc3ccc([N+](=O)[O-])cc3)cc2)CC1 | -68.3
3 | CC1CN(C(=O)CCC(=O)NC2CCN(Cc3ccccc3)CC2)c2ccccc2O1 (stereo not drawn) | -26.7
4 | CCOc1ccc2[nH]c3c(NCCN(CC)CC)ncnc3c2c1 | -71.6
5 | COCCNC(=O)c1onc(CSc2ccc(F)c(F)c2)c1C(=O)NCCOC | -25.5
6 | CCOC(=O)C1(CCCc2ccccc2)CCN(C(=O)CCOC)CC1 | -46.8
7 | O=C(CN1C(=O)CSCC1=O)Nc1ccc2c(c1)OCO2 | 16.2
8 | COc1ccc(CNC(=O)c2cc(=O)c3cc(C)c(C)cc3o2)cc1 | 19.3
9 | O=C1NC(=O)N(c2ccccc2F)C(=O)/C1=C/c1ccc(Sc2nc3ccccc3[nH]2)o1 | -4.03
10 | Cc1cccc(C(C)Nc2ccc([N+](=O)[O-])cn2)c1 (stereo not drawn) | -68.9
11 | CC(CNC(=O)c1ccc(N)cc1)NC(=O)c1ccc(N)cc1 (stereo not drawn) | 9.03
12 | O=C(N/C(=C\c1ccc([N+](=O)[O-])cc1)C(=O)N1CCOCC1)c1cccc(Br)c1 | -74.2
13 | COc1ccc2nc(C)cc(Nc3ccccc3O)c2c1.Cl | -20.3
14 | CC1CN(c2ncnc3c2cnn3-c2ccc(Cl)cc2)CC(C)O1 (stereo not drawn) | 0.749
15 | CC(=O)c1cccc(CN2CCN(Cc3ccc(C)cc3)C(CCO)C2)c1 (stereo not drawn) | -69
16 | COc1ccc(-c2nc3ccccc3c(C(=O)Nc3ccc(S(=O)(=O)Nc4cc(C)on4)cc3)c2C)cc1 | -7.09
17 | COc1ccccc1Nc1nc(NCc2ccco2)c2ccccc2n1.Cl | -20.3
18 | CCC(C)c1ccccc1NC(=O)C(C)NCCN(C)C.O=C(O)C(=O)O (stereo not drawn) | 10.3
19 | Cc1ccc(C(C)C)cc1OCCCCN1CCCC1 | -49
20 | COc1cc(CN2CCCC(C(=O)c3ccc4c5c(cccc35)CC4)C2)cc(OC)c1O (stereo not drawn) | -53
21 | COc1ccc(OCC#CCN2CCC(C)CC2)cc1.O=C(O)C(=O)O | -11.4
22 | CCOC(=O)c1cnc2c(Cl)cccc2c1NCCN1CCOCC1 | -15.3

Row | SMILES | hERG current change (%, negative = inhibition) at 10uM [%]
23 | Cc1cc(-c2nn(-c3ccccc3F)cc2CN(C)CC(O)CO)c(C)s1 (stereo not drawn) | -22.3
24 | COc1ccc(C(=O)C2CCCN(Cc3cccn3-c3nccs3)C2)cc1F (stereo not drawn) | -83.5
25 | CSc1cccc(NC(=S)N(CCCN2CCCC2)Cc2cccn2Cc2ccc(Cl)cc2)c1 | -28.1
26 | Cc1ccc(S(=O)(=O)N2N=C3CCCCC3C2(O)C(F)(F)F)cc1 (stereo not drawn) | 4.99
27 | O=C(CN1CCN(Cc2ccc(Cl)cc2)C1=O)NCCCN1CCN(c2ccc(F)cc2)CC1 | -81
28 | Cc1ccc(C2c3[nH]c4ccccc4c3C[C@H]3C(=O)N(c4ccccc4C(=O)NCCCN4CCOCC4)C(=O)N23)cc1 (stereo partly drawn) | -54.6
29 | Cc1cc(=O)oc2c(C)c(OCC(=O)Nc3cccnc3)ccc12 | -25.3
30 | C=CCn1c(O)c(N=Nc2c(C)n(C)n(-c3ccccc3)c2=O)c(=O)[nH]c1=S | -1.57
31 | CCCCn1c(SC(C)C(N)=O)nc2cc(C(=O)OC)ccc2c1=O (stereo not drawn) | -1.48
32 | Cc1cccc(C(=O)N2CCC(=O)N(C(COCc3ccc(Cl)cc3)Cc3ccccc3)CC2)c1 (stereo not drawn) | -25.7
33 | O=C(CSc1nnc(C2CC2)n1CC1CCCO1)Nc1cccc(Cl)c1 (stereo not drawn) | -56.1
34 | Cc1ccc(-c2cc(C(=O)OCC(=O)N(C)C3CCS(=O)(=O)C3)c3ccccc3n2)o1 (stereo not drawn) | -19.1
35 | CCc1nc(SCC(=O)N2c3ccccc3CC2C)c2c(C)c(C)sc2n1 (stereo not drawn) | -5.78
36 | C=CCn1c(O)c(C(C)=Nc2cccc(C(=O)O)c2)c(=O)[nH]c1=O | 1.4
37 | O=C(Nc1ccc(NC(=O)c2ccc([N+](=O)[O-])o2)cc1Cl)c1ccco1 | 9.42
38 | Cc1cc(=O)n2nc(N3CCC(C(=O)NCc4cccc(Br)c4)CC3)sc2n1 | -51.4
39 | CCCNS(=O)(=O)c1ccc(OCC(=O)N2CCC(C(=O)OCC)CC2)cc1 | -12.6
40 | O=C(CN1CCOCC1)Nc1scc(-c2ccccc2)c1C(=O)N1CCOCC1 | -34.9
41 | CNCC(O)C(O)C(O)C(O)CO (stereo not drawn) | -0.427
42 | CCOC(=O)c1ccc(NC(=O)CCc2nc(-c3cccc(C)c3)no2)cc1 | 7.13
43 | COc1ccc(C(=O)NCCc2nnc3ccc(SCC(=O)NCCc4ccc(OC)c(OC)c4)nn23)cc1 | 0.371
44 | COc1ccc(CNC(=O)CN(Cc2ccc(OC)cc2)C(=O)CCC(=O)Nc2ccccn2)cc1 | -64.4

Row | SMILES | hERG current change (%, negative = inhibition) at 10uM [%]
45 | CCOc1ccc(NC(=O)C2C3C=CC4(O3)C2C(=O)N(Cc2cccnc2)C4C(=O)NC2CCCCC2)cc1 (stereo not drawn) | 16
46 | CCN(CC)CCCN(C(=O)c1ccccc1F)c1nc(-c2ccc(OC)cc2)cs1 | -71.4
47 | O=c1c2cc(NC(=S)NCCN3CCCCCC3)ccc2nc2n1CCCCC2 | -1.38
48 | Cc1c(NS(=O)(=O)c2ccc(Cl)c(C(=O)OC(C)C(=O)N3CCOCC3)c2)c(=O)n(-c2ccccc2)n1C (stereo not drawn) | 5.07
49 | Cc1ccc(-c2csc(=Nc3cccnc3)n2CCCn2ccnc2)cc1C | -70.2
50 | O=C(Nc1cccc(S(=O)(=O)NC2=NCCC2)c1)c1ccc(=O)[nH]c1 | 10.7
51 | CCN1/C(=C2\SC(=S)N(Cc3ccccc3)C2=O)Sc2ccccc21 | 13.6
52 | Cc1ccc2nc(Nc3ccccc3O)nc(-c3ccccc3)c2c1 | 14.3
53 | O=C(O)CN1C(=O)/C(=C\c2cc(Br)ccc2OCc2ccc(Cl)cc2)SC1=S | 15.2
54 | CCOC(=O)c1sc(NC(=O)CSc2nc(C)cc(C)c2C#N)c(C#N)c1C | 8.19
55 | COc1ccc(N2C(=O)CCC(C(=O)N3CCC(C(N)=O)CC3)C2c2ccc(F)cc2)cc1 (stereo not drawn) | -2.18
56 | Cc1ccccc1NC(=S)N(CCCN1CCOCC1)Cc1cccs1 | -39.9
57 | CC(=O)Nc1ccc(S(=O)(=O)NC(C)c2ccccc2)cc1 (stereo not drawn) | 13.2
58 | Cc1ccsc1/C=N/NC(=O)CNC(=O)c1ccc(S(=O)(=O)N2CCOCC2)cc1 | 2.86
59 | O=C(NNC(=O)C1COc2ccccc2O1)c1cccc([N+](=O)[O-])c1 (stereo not drawn) | -7.35
60 | Cc1cccc(N2CCN(c3cc(C)nc4nnnn34)CC2C)c1 (stereo not drawn) | -53.1
61 | CCOC(=O)CCC(=O)c1c(C)oc2ccc(OC)cc12 | -57.2
62 | CCCc1nc2c([nH]1)c(=O)n(C)c(=O)n2C | 15.8
63 | O=C(OCC(=O)N1CCN(C(=O)c2ccco2)CC1)c1ccccc1OCc1ccccc1 | -43.3
64 | CC(=O)N1CCN(c2ccc(NC(=O)c3ccc(Br)o3)cc2Cl)CC1 | -55.3
65 | COc1cccc(-c2ccc(NC(=O)C3CCCN(Cc4ccco4)C3)cc2)c1 (stereo not drawn) | 6.02
66 | CCO[C@@H]1OC(C(=O)N2CCN(Cc3ccc4c(c3)OCO4)CC2)=C[C@H](C2CC2)[C@H]1CCCO | -18.7

Row | SMILES | hERG current change (%, negative = inhibition) at 10uM [%]
67 | O=C(CN1CCN(Cc2cccc(F)c2)CC1)NCc1ccccc1 | -10.4
68 | C[C@]12CC[C@@H](O)C[C@H]1CC[C@@H]1[C@@H]2CC[C@]2(C)C(=O)CC[C@@H]12 | -3.43
69 | CCC(=O)NN1CCN(c2ccncc2S(=O)(=O)N2CCCCC2)CC1 | 5.14
70 | Cn1c(=O)cc(SCC(=O)NCCCN2CCN(c3ccc(F)cc3)CC2)c2ccccc21 | -69.2
71 | Cc1c(C)c2ccc(OCC(=O)Nc3cccnc3)c(C)c2oc1=O | 3.99
72 | COc1ccc(CNC(=O)C[C@H]2C(=O)N(c3ccccc3)C[C@@H]2Cc2ccccc2)cc1 | -49.4
73 | Cc1ccc2nc(-c3ccc(N4C(=NC(=O)CCC(=O)O)SC5CS(=O)(=O)CC54)cc3)sc2c1 (stereo not drawn) | -19.3
74 | CCOC(=O)c1ccc(CNC(=O)CSc2nnc(-c3ccncc3)o2)cc1 | -1.31
75 | Cc1ccc(OC(C)C(=O)Nc2cc(C)on2)cc1 (stereo not drawn) | 2.53
76 | CCN(CC)CCCC(C)NC(=O)c1ccc(C(F)(F)F)cc1.Cl (stereo not drawn) | -7.01
77 | COc1ccc(NS(=O)(=O)c2ccc(NC(=S)NC(=O)/C=C/c3ccccc3)cc2)nn1 | -3.33
78 | CC1CCN(CCCCOc2ccccc2F)CC1.O=C(O)C(=O)O | -13.3
79 | Nc1ccc2nc(SCC(=O)N3CCOCC3)sc2c1 | 17
80 | COc1cc(/C=C2\SC(=O)NC2=O)ccc1Oc1cnccn1 | 2.14
81 | CCC(NC(=O)c1ccccc1NC(=O)c1ccco1)C(=O)NC1CCCCC1 (stereo not drawn) | -22.5
82 | CN(C)CCN(Cc1ccccc1)C(=O)[C@H](Cc1ccccc1)N1C(=O)c2ccccc2C1=O | -30.1
83 | C#CC[N+](C)(C)CCCCCCCCCCCC.[Br-] | -50.7
84 | c1ccc([C@H]2CN3C(=N2)Sc2ccccc23)cc1 | -19.2
85 | Cc1cc(S(=O)(=O)N2CCN(c3ccccc3C)CC2)ccc1F | 1.78
86 | COc1ccc(S(=O)(=O)N2CCCC(C(=O)O)C2)cc1Cl (stereo not drawn) | 6.43
87 | O=C(CCNS(=O)(=O)c1cccs1)NC1CCN(Cc2ccccc2)CC1 | 9.19
